KB-3-1 tox – KB-3-1 parental cell cytotoxicity; KB-3-1 viability, CellTiter-Glo ATP luminescence, 72 h; actives 1.4% (n = 400,000); Potency, µM (doses to about 46.1 µM), most hits filed as cytotoxic; further: on the % scale 0 is the no-effect control and ±100 the full control effect; nearly all actives have a fitted effect of over 60% in size
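Parental KB-3-1 adenocarcinoma cells in phenol-red-free DMEM with 10% FBS were pin-treated with compounds at several concentrations, incubated 72 h at 37 °C, and viability read by CellTiter-Glo luminescence; concentration-effect curves were fitted after normalization.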
MCF10A rereplic – induces DNA re-replication in MCF 10a normal breast cells | AID 624296 | MCF 10A DNA re-replication, Hoechst nuclear intensity, 48 h | actives 2.9% (n = 350,000) | Potency, µM (doses to about 46.1 µM), for the others: at the top dose activity, positive = re-replication, hits mostly activators; further: % of control where 0% means no effect; nearly all actives have a fitted effect of over 50% in size
KB-V1 MDR tox – kills drug-selected multidrug resistant KB-V1 cells; KB-V1 MDR cells viability, CellTiter-Glo, 72 h; Potency, µM (top dose mostly 46.1 µM), usual class: cytotoxic; actives 3.4% (n = 400,000); AID 1347076; further: on the % scale 0 is the no-effect control and ±100 the full control effect; nearly all actives have a fitted effect of over 60% in size
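Compound-treated KB-V1 multidrug-resistant cells, 72 h, 37 degrees C; viability by CellTiter-Glo. Fitted qHTS curves give the values.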
SW480 rerep – induces DNA re-replication in SW480 colon adenocarcinoma cells. SW480 DNA re-replication, Hoechst DNA content imaging, 48 h. Potency, µM (top dose mostly 46.1 µM), for inactives: at the highest dose re-replication activation, most hits filed as activators. actives 1.8% (n = 340,000); further: % of control where 0% means no effect; nearly all actives have a fitted effect of over 55% in size
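Quantitative HTS format with DMSO vehicle controls; 48 hr drug incubation at 37 C, then 40 min Hoechst staining and scanning imager measurement at 405 nm excitation.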
PINK1 modulator – PINK1 expression modulation; actives 0.2% (n = 410,000); Potency, µM (top dose mostly 76.6 µM), for inactives: top-dose activation (PINK1 increase), usual class: activators; PINK1 immunofluorescence, high-content cytometry, 24 h; active means well fitted activation curve with a large enough effect; inconclusive means small, poorly fitted or top-dose-only effect; cell line not stated here; further: % of control where 0% means no effect; nearly all actives have a fitted effect of over 65% in size
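Stable cell line, 250 cells/well, 12 h attachment; compounds pinned at 5 concentrations, 24 h; CCCP control. Fixed with nuclear dye, primary antibodies 12 h at 10 degrees C, secondary plus cell stain; laser-scanning cytometer read.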
* = called active by the depositor; i = inactive; ? = inconclusive; . = not tested or not shown; [ ] = dose if it differs, or a comment. Sampled rows, rich in hits. Any-hit rate of the full collection: about 6.7%. Unless noted, the call rests on the fitted dose curve; in most records, active means well fitted curve in the direction sought with a large enough effect; inconclusive means small, poorly fitted or top-dose-only effect, or another doubt; inactive means no such curve, though single readings can be large; an effect the other way counts as inactive or inconclusive. Potency means the concentration at half of the fitted maximal effect.

SMILES	KB-3-1 tox	MCF10A rereplic	KB-V1 MDR tox	SW480 rerep	PINK1 modulator
CC1CCCN(c2nc(NCc3ccco3)nc(N)c2[N+](=O)[O-])C1 (centres undefined)	i	23%	15µM*	.	0%
O=C(Nc1cccc(C(F)(F)F)c1)c1csc([C@@H]2O[C@H](CO)[C@@H](O)[C@H]2O)n1	i	.	i	.	-1%
CCC1CN(C(=O)N2CCC(C(=O)N3CCN(c4ccccc4)CC3)CC2)c2ccccc2O1 (centres undefined)	.	.	.	.	0%
CCC(C(=O)N1CCN(c2ccc(OC)cc2)CC1)n1nc(C)n2c(cc3occc32)c1=O (centres undefined)	?	.	?	.	9%
Cc1ccc(S(=O)(=O)N(CC(=O)NCC2CCCO2)Cc2ccc(F)cc2)cc1 (centres undefined)	i	9%	i	-38%	4%
CC(=O)N1CCc2nc3sc(C(=O)c4ccc(F)cc4)c(N)c3c(C(F)(F)F)c2C1	.	.	.	.	3%
COC(=O)/C=C1\OCc2cc(OC)c(OCc3ccccc3)cc21	i	.	i	.	.
CCNc1ncc2nc(-c3cc(F)cc(F)c3)c(=O)n(C)c2n1	.	.	.	.	1%
Cc1cc(C(=O)Cn2nnc3ccccc3c2=O)c(C)n1-c1ccccc1F	5.2µM*	?	?	13%	0%
Nc1c(C(=O)NCCc2ccccc2)sc2nc(N3CCOCC3)c3c(c12)CCCC3	i	16µM*	i	15µM*	1%
CC(C)N1CC=C2C(C#N)=C(N)C(C#N)(C#N)C(c3ccccc3)C2C1 (centres undefined)	i	8%	i	-5%[9.22 µM]	7.9µM*
O=[N+]([O-])c1ccc(Sc2ccc(Cl)c(Cl)c2)nc1	i	15µM*	?	17%	2%[38.3 µM]
O=C1C=CC2(O[C@H](c3ccccc3)[C@@H](c3ccccc3)O2)[C@H](Sc2ccccc2O)C1	3.3µM*	?	?	?	10%
Cc1ccc(-c2csc(NC(=O)CN3CC(C)OC(C)C3)n2)cc1 (centres undefined)	23µM*	18µM*	?	?	2%
COc1ccc(NC(=S)N/C(=N/CS(=O)(=O)c2ccccc2)c2ccccc2)cc1	i	16µM*	i	?	-6%[38.3 µM]
COc1ccc(C(=O)N2CCc3ccccc3C2)cc1S(=O)(=O)N1CCCC1	i	.	?	.	0%
COc1ccc(CCNC(=O)CSC2=NS(=O)(=O)c3cc(F)ccc3N2)cc1OC	i	.	i	.	3%
COc1ccccc1Oc1ccc(N/C=C/C(=O)c2ccc(C)o2)cc1	i	?	i	-4%	3%
O=C(CN1CCN(c2ccccc2F)CC1)N1CCc2ccccc21	i	3%	i	-4%	3%
O=C(CSc1nccn1Cc1ccccc1)NCc1ccccc1Cl	i	.	i	.	0%
CCn1ncc(C2=NOC(C(=O)Nc3cccc(C(C)=O)c3)C2)c1C (centres undefined)	?	-3%	18µM*	-10%	0%[38.3 µM]
C=CCNC(=O)C1CCC(=O)N1S(=O)(=O)c1ccc(C)cc1 (centres undefined)	i	-4%	i	-7%	-2%
Cc1[nH]nc(N)c1-c1ccc(Cl)cc1	i	1%	i	5%	0%
Cc1onc(-c2ccccc2)c1C(=O)NC(=S)NNC(=O)c1ccccc1O	?	26%	?	-5%	-3%
CCCC(=O)N(C)c1ccc(/C=C2\C=Cc3ccccc32)cc1	?	.	i	.	0%
SMILES	KB-3-1 tox	MCF10A rereplic	KB-V1 MDR tox	SW480 rerep	PINK1 modulator
CCOC(=O)CCCCCC(=O)Nc1ccc2c(c1)C(=O)N([C@H](C)CO)C[C@@H](C)[C@@H](CN(C)C(=O)CCC(F)(F)F)OCCCC[C@H](C)O2	i	.	i	.	2%
Cc1cccc2cc(/C=N/NC(=O)CN3CCOCC3)c(Cl)nc12	i	-1%	18µM*	-5%	4%
Nc1c(C(=O)c2ccccc2)sc2nsc(SCCN3CCOCC3)c12	i	13µM*	?	?	6%
COc1ccc(NC(=O)CCc2nc3ccccc3c(=O)[nH]2)cc1S(=O)(=O)N1CCCCC1	i	5%	i	-25%	1%
CCN(CC)c1ccc2cc(-c3nc(-c4cc5ccccc5oc4=O)cs3)c(=O)oc2c1	i	11%	i	3%	32µM*
O=C(Cc1ccc(Cl)cc1Cl)Nc1cccc(S(=O)(=O)Nc2ccccc2F)c1	?	?	21µM*	-2%	-3%
C(=C\c1ccccc1)/CN1CCN(C(c2nnnn2C2CCCCC2)C2CC2)CC1 (centres undefined)	i	.	18µM*	.	0%
COc1ccc2[nH]c3c(c2c1)CCN1C(=O)N([C@@H](C)C(=O)NCCc2ccc(F)cc2)C(=O)[C@]31C	12µM*	?	?	?	2%
O=C(CCc1ccccc1)NC(c1cccs1)c1cc(Cl)c2cccnc2c1O (centres undefined)	?	?	2.1µM*	?	21%
CC[n+]1c(/C=C2\C=C(C)CC(C)(C)C2)sc2ccccc21	i	?	i	?	13µM*
COc1cc(OC)c(C2=NOC(C(=O)Nc3cc(C)nn3-c3ccccc3)C2)cc1Cl (centres undefined)	i	1%	18µM*	1%	0%[38.3 µM]
CCN(CC)c1ccc(/C=N/NC(=S)NCc2ccc(OC)cc2)cc1	i	10µM*	i	?	9%
COc1cc(=O)n2c(c1C(=O)NC(C)c1ccco1)CCN(C(=O)c1ccccc1SC)CC2 (centres undefined)	.	.	.	.	-1%
COc1ccc(C2CC(c3ccccc3)=NN2C(=O)COC(=O)c2cccc(S(=O)(=O)N(C)C)c2)cc1 (centres undefined)	i	-1%	3.7µM*	-1%	2%
C#CCn1c(=NC(=O)c2ccc(S(=O)(=O)N3CCc4ccccc4C3)cc2)sc2cc(S(N)(=O)=O)ccc21	?	4.1µM*	?	?	-2%
COc1ccccc1-c1cncnc1Nc1ccccc1	.	.	.	.	-1%
Cc1ccccc1NC(=O)c1c(C)oc2ccc(O)c(CN3CCOCC3)c12	i	.	i	.	0%
CCOCCOC(=O)C1=C(C)NC2=C(C(=O)CC(c3cccs3)C2)C1c1ccsc1 (centres undefined)	i	-1%	21µM*	2%	0%[38.3 µM]
O=C(c1ccc(Cl)c(S(=O)(=O)N2CCCCCC2)c1)N1CCCCC1	i	5%	i	1%	1%
O=Cc1ccc2cccnc2n1	i	-2%	i	1%	-1%
COc1ccc(C(=O)Oc2c(Sc3ccc(C)cc3)c(C)nn2C(C)(C)C)c(OC)c1	i	.	i	.	11%
Cc1sc2ncn(CC(=O)Nc3ccc(C(C)C)cc3)c(=O)c2c1S(=O)(=O)N1CCN(c2ncccn2)CC1	i	.	i	.	?
CC1CCCC(NC(=O)COC(=O)/C=C/c2ccco2)C1C (centres undefined)	i	-6%	?	-5%	-1%

Compound activity from PubChem BioAssay.
